Data: PubChem BioAssay AID1159580 (chemical genetic matrix, 2015)
“And” between values parts separate entries of the source, which are not always exact repeats. Identical values can stand only once. About 2,000 (36%) of roughly 5,500 compounds were called active. Inconclusive results (about 18%) are left out. No stated cut-off is given here; in the data, active means normalized growth mostly below about 0.91 (no sharp cut-off); inconclusive means no clear call, values can overlap the other calls; inactive means mostly above about 0.92. The list shows a part of the results.

Test: chemical genetic growth profiling, strain panel (AID 1159580);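 further: tested at 20 µM; growth read once vehicle control cultures reached saturation at 30 °C; 1 = growth at the plate median or of vehicle wells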
Conditions: growth OD

Measured: normalized growth

CN(C)CCOC(=O)COc1ccc(Cl)cc1
active: S. cerevisiae deletion strains, locus YKR001C, strain vps1, stronger effect = lower value 1.14 [resistant] | S. cerevisiae deletion strains, locus YLR039C, strain RIC1, stronger effect = lower value 1.61 [resistant] | S. cerevisiae deletion strains, locus YLR262C, strain YPT6, stronger effect = lower value 1.85 [resistant] | S. cerevisiae deletion strains, locus YLR268W, strain sec22, stronger effect = lower value 1.15 [resistant] | S. cerevisiae deletion strains, locus YLR418C, strain cdc73, stronger effect = lower value 1.21 [resistant] | S. cerevisiae deletion strains, locus YOR184W, strain ser1, stronger effect = lower value 1.15 [resistant]
inactive: S. cerevisiae deletion strains, locus YKL009W, strain mrt4, stronger effect = lower value 1.04 | S. cerevisiae deletion strains, locus YKL068W, stronger effect = lower value 1 | S. cerevisiae deletion strains, locus YKL085W, strain MDH1 (second series), stronger effect = lower value 1.01 | S. cerevisiae deletion strains, locus YKL085W, strain MDH1, stronger effect = lower value 1.01 | S. cerevisiae deletion strains, locus YKL160W, strain elf1, stronger effect = lower value 0.972 | S. cerevisiae deletion strains, locus YKL190W, strain CNB1, stronger effect = lower value 1.01 | S. cerevisiae deletion strains, locus YKR026C, strain gcn3, stronger effect = lower value 0.948 | S. cerevisiae deletion strains, locus YKR091W, strain srl3, stronger effect = lower value 0.969 | S. cerevisiae deletion strains, locus YLL001W, strain dnm1, stronger effect = lower value 0.959 | S. cerevisiae deletion strains, locus YLL026W, stronger effect = lower value 0.969 | S. cerevisiae deletion strains, locus YLL041C, strain sdh2, stronger effect = lower value 0.961 | S. cerevisiae deletion strains, locus YLR027C, strain aat2, stronger effect = lower value 0.972 | S. cerevisiae deletion strains, locus YLR058C, strain SHM2, stronger effect = lower value 1.02 | S. cerevisiae deletion strains, locus YLR102C, strain apc9, stronger effect = lower value 1.02 | S. cerevisiae deletion strains, locus YLR113W, strain HOG1, stronger effect = lower value 0.971 | S. cerevisiae deletion strains, locus YLR221C, strain rsa3, stronger effect = lower value 0.987 | S. cerevisiae deletion strains, locus YLR258W, strain gsy2, stronger effect = lower value 0.965 | S. cerevisiae deletion strains, locus YLR262C, strain YPT6 (second series), stronger effect = lower value 1.08 | S. cerevisiae deletion strains, locus YLR320W, strain mms22, stronger effect = lower value 1.01 | S. cerevisiae deletion strains, locus YLR330W, strain CHS5, stronger effect = lower value 1.02 | S. cerevisiae deletion strains, locus YLR342W, strain FKS1 (second series), stronger effect = lower value 0.953 | S. cerevisiae deletion strains, locus YLR342W, strain FKS1, stronger effect = lower value 0.97 | S. cerevisiae deletion strains, locus YLR357W, strain rsc2, stronger effect = lower value 1.01 | S. cerevisiae deletion strains, locus YLR370C, strain arc18, stronger effect = lower value 0.962 | S. cerevisiae deletion strains, locus YLR371W, strain rom2, stronger effect = lower value 1.02 | S. cerevisiae deletion strains, locus YLR384C, strain iki3, stronger effect = lower value 0.983 | S. cerevisiae deletion strains, locus YML016C, strain PPZ1, stronger effect = lower value 1.02 | S. cerevisiae deletion strains, locus YML032C, strain rad52, stronger effect = lower value 1.07 | S. cerevisiae deletion strains, locus YML120C, strain ndi1, stronger effect = lower value 0.966 | S. cerevisiae deletion strains, locus YML124C, strain tub3, stronger effect = lower value 1.04 | S. cerevisiae deletion strains, locus YMR058W, strain fet3, stronger effect = lower value 0.976 | S. cerevisiae deletion strains, locus YMR078C, strain ctf18, stronger effect = lower value 1.05 | S. cerevisiae deletion strains, locus YMR125W, strain sto1, stronger effect = lower value 0.965 | S. cerevisiae deletion strains, locus YMR129W, stronger effect = lower value 0.973 | S. cerevisiae deletion strains, locus YMR205C, strain PFK2, stronger effect = lower value 0.986 | S. cerevisiae deletion strains, locus YMR223W, strain ubp8, stronger effect = lower value 1.04 | S. cerevisiae deletion strains, locus YMR231W, strain pep5, stronger effect = lower value 0.976 | S. cerevisiae deletion strains, locus YMR263W, strain SAP30, stronger effect = lower value 1.05 | S. cerevisiae deletion strains, locus YMR307W, strain GAS1, stronger effect = lower value 0.963 | S. cerevisiae deletion strains, locus YNL067W, strain RPL9B, stronger effect = lower value 1.06 | S. cerevisiae deletion strains, locus YNL071W, strain lat1, stronger effect = lower value 0.988 | S. cerevisiae deletion strains, locus YNL128W, strain TEP1, stronger effect = lower value 1.03 | S. cerevisiae deletion strains, locus YNL153C, strain GIM3, stronger effect = lower value 1.03 and 0.882 | S. cerevisiae deletion strains, locus YNL175C, strain NOP13, stronger effect = lower value 0.949 | S. cerevisiae deletion strains, locus YNL183C, strain NPR1, stronger effect = lower value 0.962 | S. cerevisiae deletion strains, locus YNL197C, strain WHI3, stronger effect = lower value 0.954 | S. cerevisiae deletion strains, locus YNL209W, strain ssb2, stronger effect = lower value 0.974 | S. cerevisiae deletion strains, locus YNL224C, strain SQS1, stronger effect = lower value 1.01 | S. cerevisiae deletion strains, locus YNL233W, strain BNI4, stronger effect = lower value 1.07 | S. cerevisiae deletion strains, locus YNL248C, strain rpa49, stronger effect = lower value 0.996 | S. cerevisiae deletion strains, locus YNL250W, strain rad50, stronger effect = lower value 1.01 | S. cerevisiae deletion strains, locus YNL271C, strain bni1, stronger effect = lower value 1.04 | S. cerevisiae deletion strains, locus YNL298W, strain CLA4, stronger effect = lower value 1.02 | S. cerevisiae deletion strains, locus YNL307C, strain MCK1, stronger effect = lower value 1.05 | S. cerevisiae deletion strains, locus YNL322C, strain KRE1 (second series), stronger effect = lower value 0.977 | S. cerevisiae deletion strains, locus YNL322C, strain KRE1, stronger effect = lower value 1.02 | S. cerevisiae deletion strains, locus YNR049C, strain mso1, stronger effect = lower value 0.955 | S. cerevisiae deletion strains, locus YNR052C, strain pop2, stronger effect = lower value 1.07 | S. cerevisiae deletion strains, locus YOL006C, strain TOP1, stronger effect = lower value 1.01 | S. cerevisiae deletion strains, locus YOL012C, strain htz1 1.88 | S. cerevisiae deletion strains, locus YOL147C, strain pex11, stronger effect = lower value 1.03 | S. cerevisiae deletion strains, locus YOR001W, strain rrp6, stronger effect = lower value 0.947 | S. cerevisiae deletion strains, locus YOR061W, strain CKA2, stronger effect = lower value 1.03 | S. cerevisiae deletion strains, locus YOR069W, strain VPS5, stronger effect = lower value 1 | S. cerevisiae deletion strains, locus YOR070C, strain gyp1, stronger effect = lower value 0.984 | S. cerevisiae deletion strains, locus YOR080W, strain dia2, stronger effect = lower value 0.952 | S. cerevisiae deletion strains, locus YOR083W, strain WHI5 (second series), stronger effect = lower value 0.994 | S. cerevisiae deletion strains, locus YOR083W, strain WHI5, stronger effect = lower value 0.979 | S. cerevisiae deletion strains, locus YOR106W, strain vam3, stronger effect = lower value 1 | S. cerevisiae deletion strains, locus YOR136W, strain idh2, stronger effect = lower value 1.03 | S. cerevisiae deletion strains, locus YOR144C, strain elg1, stronger effect = lower value 1.02 | S. cerevisiae deletion strains, locus YOR231W, strain MKK1, stronger effect = lower value 1.05 | S. cerevisiae deletion strains, locus YOR265W, strain rbl2, stronger effect = lower value 0.964 | S. cerevisiae deletion strains, locus YOR270C, strain vph1, stronger effect = lower value 0.884 | S. cerevisiae deletion strains, locus YOR290C, strain snf2, stronger effect = lower value 0.962 | S. cerevisiae deletion strains, locus YOR316C, strain cot1, stronger effect = lower value 1.02 | S. cerevisiae deletion strains, locus YPL051W, strain arl3, stronger effect = lower value 0.986 | S. cerevisiae deletion strains, locus YPL055C, strain LGE1, stronger effect = lower value 1.06 and 1.03 | S. cerevisiae deletion strains, locus YPL078C, strain atp4, stronger effect = lower value 0.973 | S. cerevisiae deletion strains, locus YPL106C, strain sse1, stronger effect = lower value 0.878 | S. cerevisiae deletion strains, locus YPL240C, strain hsp82, stronger effect = lower value 0.957 | S. cerevisiae deletion strains, locus YPL241C, strain CIN2, stronger effect = lower value 1.01 | S. cerevisiae deletion strains, locus YPL256C, strain CLN2, stronger effect = lower value 1.1 | S. cerevisiae deletion strains, locus YPR119W, strain clb2, stronger effect = lower value 1.03 | S. cerevisiae deletion strains, locus YPR141C, strain kar3, stronger effect = lower value 1.02 | S. cerevisiae deletion strains, locus YPR163C, strain tif3, stronger effect = lower value 1.06 | S. cerevisiae deletion strains, locus YPR167C, strain met16, stronger effect = lower value 1.05 | S. cerevisiae deletion strains, strain wtn01, stronger effect = lower value 1.04 | S. cerevisiae strains, strain wild type, stronger effect = lower value 1.03
